Common to all, as to experiment: NCI-60 one-dose screen, 48 h (100 = growth as untreated, 0 = no growth, -100 = all killed)
Conditions in all cases: 10 µM unless noted

Experiment [1] has as its system T-47D breast.
Experiment [2] deals with MDA-MB-435 melanoma.
In experiment [3] the test system is SW-620 colon.
The subject of experiment [4] is MCF7 breast.
In experiment [5] the test system is HCC-2998 colon.
Experiment [6] deals with KM12 colon.
Experiment [7] has as its system BT-549 breast.
Experiment [8] deals with HCT-116 colon.

The structures appear in SMILES notation. About 83,000 compounds went through this panel and 20% of them were active in at least one assay; those are over-represented in the sample as a whole.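 Negative percent growth values reflect cell death: -40 means 40% of the cells present at the start died, and -100 means all died.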 A number with no mark means an inactive call. Activity calls are given as the source filed them. The calls were made as follows: active = growth percent below 10; inactive = the rest.

As for `C#C[C@]1(O)CC[C@H]2[C@@H]3CC=C4c5sc(N=C(N)N)nc5CC[C@]4(C)[C@H]3CC[C@@]21C`, the growth in experiment [1] was 1.23% (active); in experiment [2], -55.9% (active); in experiment [3], -47.1% (active); in experiment [4], 0.374% (active); in experiment [5], -15.9% (active); in experiment [6], -28.6% (active).

As for `CS(=O)(=O)c1ccc(N/N=C/c2c(-c3ccc(S(C)(=O)=O)cc3)[nH]c3ccc(F)cc23)cc1`, the growth in experiment [7] was 23.9%; in experiment [2] it was 40.3%; in experiment [3], 59.7%; in experiment [4], 18.9%; in experiment [8] it was 27.1%; in experiment [5], 52.3%. In experiment [6], the growth was 29.2%.

Consider `CC[C@]1(O)C[C@H]2CN(CCc3c([nH]c4ccccc34)[C@@](C(=O)OC)(c3cc4c(cc3OC)N(C=O)[C@H]3[C@@](O)(C(=O)OC)[C@H](OC(C)=O)[C@]5(CC)C=CCN6CC[C@]43[C@@H]65)C2)C1`, for which the growth was 54.8% in experiment [1]; -43.7% (active) in experiment [2]; 15.5% in experiment [3]; 2.44% (active) in experiment [4]; -36.7% (active) in experiment [8]; 5.78% (active) in experiment [6].

`OC(COc1cccc2ccccc12)CN1CCN(c2ccccc2)CC1` (configuration not stated): the growth is 86.2% in experiment [1]; 88.2% in experiment [2]; 102% in experiment [3]; 96.4% in experiment [4]; 86.9% in experiment [8]; 95.3% in experiment [6].

For `Oc1ccccc1-c1nc2ccccn2c1NCCN1CCOCC1`, the growth in experiment [7] is 99.2%; in experiment [2], 102%; in experiment [3], 94.8%; in experiment [4], 96.7%; in experiment [8], 93.9%; in experiment [5], 101%. The growth in experiment [6] was 91.2%.

`NS(=O)(=O)c1cn(-c2ncnc3nc[nH]c23)ccc1=O`: the growth in experiment [1] was 76.7%; in experiment [3] it was 95.1%; in experiment [4], 104%; in experiment [8], 94.5%; in experiment [5] it was 107%; in experiment [6] it was 92.9%.

In the case of `C[C@@H]1C(=O)N(C[C@H](Cc2ccccc2)NC(=O)OCc2ccccc2)[C@]1(Cc1ccccc1)C(=O)OC(C)(C)C`, the growth is 43.3% in experiment [1]; 76.9% in experiment [2]; 83.2% in experiment [3]; 61.1% in experiment [4]; 87.7% in experiment [5]; 70.3% in experiment [6].

Consider `O=C1c2ccccc2C(=O)c2cc(Cn3cc[n+](Cc4ccc5ccccc5c4)c3)ccc21`, for which the growth in experiment [1] is 70.1%; in experiment [2], 84.8%; in experiment [3], 84.2%; in experiment [4], 59.2%; in experiment [8] it was 84.3%; in experiment [5], 79.1%. Further, in experiment [6], the growth is 77.8%.

`O=c1[nH]nc(-c2ccc(Cl)cc2)cc1Cc1ccccc1`: the growth in experiment [1] is 84.1%; in experiment [2], 106%; in experiment [3] it was 105%; in experiment [4], 92.2%; in experiment [5], 113%; in experiment [6] it was 102%.

In the case of `COC(=O)CNC(=O)C(=O)c1c(O)c(O)c(C(C)C)c2cc(C)c(-c3c(C)cc4c(C(C)C)c(O)c(O)c(C(=O)C(=O)NCC(=O)OC)c4c3O)c(O)c12`, the growth is 16% in experiment [1]; 55.1% in experiment [2]; 16% in experiment [3]; 18% in experiment [4]; 33.8% in experiment [5]; 16.1% in experiment [6].

With `O=C(O)c1ccc(CO)o1`, the growth in experiment [1] was 105%; in experiment [2], 109%; in experiment [3], 104%; in experiment [4] it was 84.1%; in experiment [5], 111%; in experiment [6] it was 106%.

As for `CCC(O)(C(c1ccccc1)c1ccccn1)C(c1ccccc1)c1ccccn1` (configuration not stated), the growth in experiment [1] was 92.3%; in experiment [2], 117%; in experiment [3] it was 120%; in experiment [4], 101%; in experiment [8] it was 99.4%; in experiment [6], 106%.

As to `O=C(/C=C/c1ccccc1)c1ccc2ccccc2c1`, the growth is 47.4% in experiment [1]; 103% in experiment [2]; 49.9% in experiment [4]; -5.91% (active) in experiment [8]; 93.2% in experiment [6].

With `CC(C)n1nc(C#Cc2cccc(NC(=O)c3cccc(C(F)(F)F)c3)c2)c2c(N)ncnc21`, the growth in experiment [7] is 9.72% (active); in experiment [2], 2.12% (active); in experiment [3], 1.28% (active); in experiment [4], 14.4%; in experiment [8], -50.6% (active); in experiment [5] it was 2.89% (active). Further, the growth in experiment [6] was 3.28% (active).

For `Cc1nc2ccccc2c(/C=C/c2ccc(Cl)cc2)c1C(=O)/C=C/c1ccc(Cl)cc1`, the growth in experiment [1] is -15.3% (active); in experiment [2] it was -51.4% (active); in experiment [3], -37.4% (active); in experiment [4], 3.86% (active); in experiment [5], -74.7% (active); in experiment [6], -38.4% (active).

Take `CN1C(=O)CCC(N2C(=O)c3cccc(NCCOCCOCCNC(=O)c4cc5c(o4)C(=O)c4ccccc4C5=O)c3C2=O)C1=O` (configuration not stated): the growth in experiment [1] was 11.1%; in experiment [2], -94.6% (active); in experiment [3] it was -3.3% (active); in experiment [4], -65% (active); in experiment [5] it was -62.2% (active); in experiment [6] it was -11.8% (active).

As for `O=c1[nH]c(=O)n(C2CC(O)C(CO)O2)cc1CO` (configuration not stated), the growth in experiment [1] was 87.7%; in experiment [2] it was 99%; in experiment [3] it was 96.6%; in experiment [4], 65.4%; in experiment [8] it was 91.4%; in experiment [6], 103%.

Turning to `CC(=O)c1sc(-c2ccccc2)cc1N`, the growth in experiment [1] was 83%; in experiment [3], 96.5%; in experiment [4] it was 97.7%; in experiment [8], 98.8%; in experiment [5] it was 99.4%; in experiment [6], 104%.

Take `O=C(C[C@@]1(O)C(=O)Nc2c(Cl)ccc(Cl)c21)c1ccc(C2CC2)cc1`: the growth in experiment [1] was 40.5%; in experiment [3] it was 19.4%; in experiment [4], 16.5%; in experiment [5], 9.4% (active); in experiment [6], 24.7%.

On to `CCOc1ccc(-c2nc3ccc(-c4nc5ccc(N6CCN(C)CC6)cc5[nH]4)cc3[nH]2)cc1OCC`, for which the growth in experiment [1] is 15.2%; in experiment [2], -2.53% (active); in experiment [3] it was 0.486% (active); in experiment [4] it was 7.04% (active); in experiment [8] it was -3.06% (active); in experiment [5] it was -15.9% (active). Further, in experiment [6], the growth was 43%.

As to `O=C1N/C(=N/O)S/C1=C/c1cn(-c2ccccc2)nc1-c1ccccc1`, the growth in experiment [7] was 92.3%; in experiment [2] it was 106%; in experiment [3] it was 107%; in experiment [4], 82.2%; in experiment [8] it was 82.4%; in experiment [5], 126%. Moreover, in experiment [6], the growth was 86.4%.

Turning to `Clc1cnc(Nc2ccc(OCCN3CCCC3)cc2)nc1NCc1ccco1`, the growth is 45.7% in experiment [7]; 34.5% in experiment [2]; 6.11% (active) in experiment [3]; -0.965% (active) in experiment [4]; 7.55% (active) in experiment [8]; 59.1% in experiment [5]. Also, in experiment [6], the growth was 4.56% (active).

On to `CN(C)c1cnccn1`, for which the growth in experiment [1] is 75.9%; in experiment [2], 100%; in experiment [3] it was 88.7%; in experiment [4], 87.3%; in experiment [8] it was 97.3%; in experiment [5], 112%. For the same compound, in experiment [6], the growth is 103%.

Turning to `CCCCn1c(=O)[nH]c(N)c(C(c2ccc(F)cc2)c2c(N)[nH]c(=O)n(CCCC)c2=O)c1=O`, the growth is 39.6% in experiment [1]; 64.7% in experiment [2]; 91.1% in experiment [3]; 46.8% in experiment [4]; 72.9% in experiment [5]; 61.3% in experiment [6].

Regarding `Cc1cnc(Nc2ccc(OCCN3CCCC3)cc2)nc1NCc1ccco1`, the growth in experiment [7] was 78.2%; in experiment [2] it was 84.1%; in experiment [3] it was 67.5%; in experiment [4], 50.8%; in experiment [8], 40.5%; in experiment [5] it was 87%. For the same compound, in experiment [6], the growth was 22.7%.
